Screen size: about 5,500 compounds; about 2,000 (36%) were called active. About 18% were inconclusive and are not listed. Rule as the data show it: active = normalized growth mostly below about 0.91 (no sharp cut-off); inconclusive = no clear call, values can overlap the other calls; inactive = mostly above about 0.92. This is one part of the list.
Assay: chemical genetic growth profiling, strain panel (AID 1159580);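 also: tested at 20 µM; growth read once vehicle control cultures reached saturation at 30 °C; 1 = growth at the plate median or of vehicle wells; lower values mean less growth of the strain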
Conditions: growth OD

Measured: normalized growth

NCC(=O)c1ccccc1
inactive: S. cerevisiae deletion strains, locus YJR075W, strain HOC1, active compounds read low 1.05 | S. cerevisiae deletion strains, locus YKL009W, strain mrt4, active compounds read low 0.981 | S. cerevisiae deletion strains, locus YKL068W, active compounds read low 1 | S. cerevisiae deletion strains, locus YKL085W, strain MDH1 (second series), active compounds read low 0.988 | S. cerevisiae deletion strains, locus YKL085W, strain MDH1, active compounds read low 0.988 | S. cerevisiae deletion strains, locus YKL160W, strain elf1, active compounds read low 1 | S. cerevisiae deletion strains, locus YKL190W, strain CNB1, active compounds read low 1.02 | S. cerevisiae deletion strains, locus YKR001C, strain vps1, active compounds read low 0.988 | S. cerevisiae deletion strains, locus YKR026C, strain gcn3, active compounds read low 1 | S. cerevisiae deletion strains, locus YKR091W, strain srl3, active compounds read low 0.997 | S. cerevisiae deletion strains, locus YLL001W, strain dnm1, active compounds read low 1 | S. cerevisiae deletion strains, locus YLL026W, active compounds read low 1 | S. cerevisiae deletion strains, locus YLL041C, strain sdh2, active compounds read low 1 | S. cerevisiae deletion strains, locus YLR027C, strain aat2, active compounds read low 0.997 | S. cerevisiae deletion strains, locus YLR039C, strain RIC1, active compounds read low 1.03 | S. cerevisiae deletion strains, locus YLR058C, strain SHM2, active compounds read low 1.02 | S. cerevisiae deletion strains, locus YLR102C, strain apc9, active compounds read low 0.988 | S. cerevisiae deletion strains, locus YLR113W, strain HOG1, active compounds read low 1.07 | S. cerevisiae deletion strains, locus YLR221C, strain rsa3, active compounds read low 1.02 | S. cerevisiae deletion strains, locus YLR258W, strain gsy2, active compounds read low 0.977 | S. cerevisiae deletion strains, locus YLR262C, strain YPT6 (second series), active compounds read low 1.03 | S. cerevisiae deletion strains, locus YLR262C, strain YPT6, active compounds read low 1.02 | S. cerevisiae deletion strains, locus YLR268W, strain sec22, active compounds read low 0.986 | S. cerevisiae deletion strains, locus YLR320W, strain mms22, active compounds read low 0.991 | S. cerevisiae deletion strains, locus YLR330W, strain CHS5, active compounds read low 1.02 | S. cerevisiae deletion strains, locus YLR342W, strain FKS1 (second series), active compounds read low 0.988 | S. cerevisiae deletion strains, locus YLR342W, strain FKS1, active compounds read low 0.992 | S. cerevisiae deletion strains, locus YLR357W, strain rsc2, active compounds read low 0.966 | S. cerevisiae deletion strains, locus YLR370C, strain arc18, active compounds read low 1.01 | S. cerevisiae deletion strains, locus YLR371W, strain rom2, active compounds read low 0.993 | S. cerevisiae deletion strains, locus YLR384C, strain iki3, active compounds read low 1.01 | S. cerevisiae deletion strains, locus YLR418C, strain cdc73, active compounds read low 1 | S. cerevisiae deletion strains, locus YML016C, strain PPZ1, active compounds read low 1.02 | S. cerevisiae deletion strains, locus YML032C, strain rad52, active compounds read low 0.986 | S. cerevisiae deletion strains, locus YML120C, strain ndi1, active compounds read low 0.989 | S. cerevisiae deletion strains, locus YML124C, strain tub3, active compounds read low 0.993 | S. cerevisiae deletion strains, locus YMR058W, strain fet3, active compounds read low 1.01 | S. cerevisiae deletion strains, locus YMR078C, strain ctf18, active compounds read low 1 | S. cerevisiae deletion strains, locus YMR125W, strain sto1, active compounds read low 1.01 | S. cerevisiae deletion strains, locus YMR129W, active compounds read low 1 | S. cerevisiae deletion strains, locus YMR205C, strain PFK2, active compounds read low 1.01 | S. cerevisiae deletion strains, locus YMR223W, strain ubp8, active compounds read low 0.987 | S. cerevisiae deletion strains, locus YMR231W, strain pep5, active compounds read low 0.992 | S. cerevisiae deletion strains, locus YMR263W, strain SAP30, active compounds read low 1.04 | S. cerevisiae deletion strains, locus YMR307W, strain GAS1, active compounds read low 1.02 | S. cerevisiae deletion strains, locus YNL067W, strain RPL9B, active compounds read low 1.04 | S. cerevisiae deletion strains, locus YNL071W, strain lat1, active compounds read low 0.998 | S. cerevisiae deletion strains, locus YNL128W, strain TEP1, active compounds read low 1.05 | S. cerevisiae deletion strains, locus YNL153C, strain GIM3, active compounds read low 1.02 | S. cerevisiae deletion strains, locus YNL183C, strain NPR1, active compounds read low 0.995 | S. cerevisiae deletion strains, locus YNL209W, strain ssb2, active compounds read low 1 | S. cerevisiae deletion strains, locus YNL233W, strain BNI4, active compounds read low 1.02 | S. cerevisiae deletion strains, locus YNL248C, strain rpa49, active compounds read low 0.99 | S. cerevisiae deletion strains, locus YNL250W, strain rad50, active compounds read low 0.985 | S. cerevisiae deletion strains, locus YNL271C, strain bni1, active compounds read low 0.986 | S. cerevisiae deletion strains, locus YNL298W, strain CLA4, active compounds read low 0.994 | S. cerevisiae deletion strains, locus YNL307C, strain MCK1, active compounds read low 0.987 | S. cerevisiae deletion strains, locus YNL322C, strain KRE1 (second series), active compounds read low 0.989 | S. cerevisiae deletion strains, locus YNL322C, strain KRE1, active compounds read low 1.03 | S. cerevisiae deletion strains, locus YNR049C, strain mso1, active compounds read low 1.02 | S. cerevisiae deletion strains, locus YNR052C, strain pop2, active compounds read low 0.995 | S. cerevisiae deletion strains, locus YOL006C, strain TOP1, active compounds read low 1.09 | S. cerevisiae deletion strains, locus YOL012C, strain htz1 1.45 | S. cerevisiae deletion strains, locus YOL147C, strain pex11, active compounds read low 0.993 | S. cerevisiae deletion strains, locus YOR001W, strain rrp6, active compounds read low 1.01 | S. cerevisiae deletion strains, locus YOR061W, strain CKA2, active compounds read low 1.01 | S. cerevisiae deletion strains, locus YOR069W, strain VPS5, active compounds read low 1.01 | S. cerevisiae deletion strains, locus YOR070C, strain gyp1, active compounds read low 1 | S. cerevisiae deletion strains, locus YOR080W, strain dia2, active compounds read low 0.995 | S. cerevisiae deletion strains, locus YOR083W, strain WHI5, active compounds read low 0.994 | S. cerevisiae deletion strains, locus YOR106W, strain vam3, active compounds read low 1.02 | S. cerevisiae deletion strains, locus YOR136W, strain idh2, active compounds read low 0.991 | S. cerevisiae deletion strains, locus YOR144C, strain elg1, active compounds read low 0.999 | S. cerevisiae deletion strains, locus YOR184W, strain ser1, active compounds read low 0.983 | S. cerevisiae deletion strains, locus YOR231W, strain MKK1, active compounds read low 1.08 | S. cerevisiae deletion strains, locus YOR265W, strain rbl2, active compounds read low 1.01 | S. cerevisiae deletion strains, locus YOR270C, strain vph1, active compounds read low 1.06 | S. cerevisiae deletion strains, locus YOR290C, strain snf2, active compounds read low 0.998 | S. cerevisiae deletion strains, locus YOR316C, strain cot1, active compounds read low 0.992 | S. cerevisiae deletion strains, locus YPL051W, strain arl3, active compounds read low 1.01 | S. cerevisiae deletion strains, locus YPL055C, strain LGE1, active compounds read low 1.06 | S. cerevisiae deletion strains, locus YPL078C, strain atp4, active compounds read low 1.02 | S. cerevisiae deletion strains, locus YPL106C, strain sse1, active compounds read low 0.973 | S. cerevisiae deletion strains, locus YPL240C, strain hsp82, active compounds read low 0.996 | S. cerevisiae deletion strains, locus YPL241C, strain CIN2, active compounds read low 1.02 | S. cerevisiae deletion strains, locus YPL256C, strain CLN2, active compounds read low 1.05 | S. cerevisiae deletion strains, locus YPR119W, strain clb2, active compounds read low 0.996 | S. cerevisiae deletion strains, locus YPR141C, strain kar3, active compounds read low 0.993 | S. cerevisiae deletion strains, locus YPR163C, strain tif3, active compounds read low 0.99 | S. cerevisiae deletion strains, locus YPR167C, strain met16, active compounds read low 0.991 | S. cerevisiae deletion strains, strain wtn01, active compounds read low 0.987 | S. cerevisiae strains, strain wild type, active compounds read low 1.01

Reference: PubChem BioAssay AID1159580 (chemical genetic matrix, 2015)
